Laboratory results: PubChem BioAssay (EPA / NIEHS)
“And” between values parts separate entries of the source, which are not always exact repeats. Identical values can stand only once. The source holds several records for some structures; these can differ, active in one and inactive in another. The source made the active and inactive calls. How the source made its calls: active means hit-call score of the fitted dose curve at least 0.9, where 1 is the maximum; inactive means score below 0.9.

What was measured:
[1] = target: Transcription factor E2F1 (Homo sapiens) (UniProt Q01094); assay: ATG_E2F_CIS: Attagene CIS-FACTORIAL HepG2 Assay for human E2F Transcription Factor 1 (AID 2282935); settings: HepG2 Attagene cis-reporter, E2F reporter RNA transcripts; actives raise or lower the signal
In short: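 First, HepG2 cells were transfected with reporter transcription units. Next, they were dosed for 24 h. Then RNA was isolated, converted to cDNA, PCR-amplified, FAM-labeled, HpaI-digested and analyzed by capillary electrophoresis.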

[2] = ATG_E_Box_CIS: Attagene CIS-FACTORIAL HepG2 Assay for human Enhancer Box (E-box) (AID 2282936); settings: HepG2 E-box cis-reporter transcription, actives raise or lower the signal
In short: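 Endogenous transcription factor activity was sensed in human HepG2 liver cells through transfected cis-promoter reporter units. After 24 h of dosing, total RNA was reverse-transcribed and reporter cDNA resolved by capillary electrophoresis.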

[3] = ATG_M_61_CIS: Attagene CIS-FACTORIAL HepG2 Assay for M61 Transcription Factor (Internal Marker) (AID 2282937); settings: HepG2 Attagene CIS-FACTORIAL M61 internal marker reporter; actives raise or lower the signal
In short: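 Readout: fluorescent reporter mRNA fragments resolved by capillary electrophoresis after RT-PCR. Transiently transfected human HepG2 cells carried MRTU constructs reporting endogenous TF activity; 24 h chemical exposure; gain or loss of signal fitted relative to DMSO.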

[4] = ATG_EGR_CIS: Attagene CIS-FACTORIAL HepG2 Assay for human Early Growth Response 1 (EGR1) (AID 2282938); settings: HepG2 Attagene CIS-FACTORIAL EGR reporter mRNA; actives raise or lower the signal
In short: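 Read-out: fluorescent reporter-mRNA fragments resolved by capillary electrophoresis after RT-PCR, 24 h post-dose in transiently transfected HepG2. Endogenous transcription-factor activity reported via cis-element-regulated reporter units; gain or loss fitted relative to DMSO.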

[5] = ATG_M_19_CIS: Attagene CIS-FACTORIAL HepG2 Assay for M19 Transcription Factor (Internal Marker) (AID 2282939); settings: HepG2 Attagene CIS-FACTORIAL M19 internal marker reporter; actives raise or lower the signal
In short: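 Transfect HepG2 with MRTU reporter library → dose chemical, 24 h → isolate total RNA, reverse-transcribe with oligo(dT) → PCR, 6-FAM label, HpaI cut (2 h, 37 C) → capillary electrophoresis. Bidirectional fit vs DMSO.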

[6] = ATG_ERE_CIS: Attagene CIS-FACTORIAL HepG2 Assay for Estrogen Response Element (ERE) (AID 2282940); settings: HepG2 ERE cis-reporter, Attagene RNA transcript; actives raise or lower the signal
In short: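 Transient MRTU transfection of human HepG2; cis-element promoters; 24 h dosing; total RNA → RT (oligo dT) → PCR → 6-FAM primer extension → HpaI digest → CE fluorescence. Bidirectional fit, DMSO baseline.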

[7] = ATG_Ets_CIS: Attagene CIS-FACTORIAL HepG2 Assay for human Erythroblast Transformation Specific (ETS) (AID 2282941); settings: HepG2 ETS cis-reporter transcription, actives raise or lower the signal
In short: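 Cis-regulated reporter mRNA induction in HepG2 (transient transfection), 24 h exposure, RT-PCR plus capillary electrophoresis detection; DMSO serves as negative control and baseline.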

[8] = target: Hepatocyte nuclear factor 3-beta (Homo sapiens) (UniProt Q9Y261); assay: ATG_FoxA2_CIS: Attagene CIS-FACTORIAL HepG2 Assay for human Forkhead box A2 (FOXA2) (AID 2282942); settings: HepG2 cis-reporter transcription factor activity, 24 h; actives raise or lower the signal
In short: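 Readout: fluorescent reporter transcripts resolved by capillary electrophoresis after RT-PCR. Transiently transfected HepG2, 24 h compound exposure, endogenous TF activity at cis promoter elements. Gain or loss of signal fitted relative to DMSO.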

[9] = ATG_FoxO_CIS: Attagene CIS-FACTORIAL HepG2 Assay for human Forkhead box O (FoxO) (AID 2282943); settings: HepG2 Attagene cis-reporter, FoxO element, mRNA; actives raise or lower the signal
In short: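 Values reflect reporter mRNA induction or loss in HepG2 cells 24 h post-dosing, fitted bidirectionally with DMSO as negative control and baseline. Detection used RT-PCR and fluorescence capillary electrophoresis.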

[10] = ATG_GATA_CIS: Attagene CIS-FACTORIAL HepG2 Assay for human GATA Binding Protein (AID 2282944); settings: HepG2 GATA cis-element reporter, Attagene multiplex mRNA; actives raise or lower the signal
In short: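 Transient MRTU transfection, HepG2, 24 h compound exposure. Total RNA → oligo(dT) RT → PCR → 6-FAM primer extension → HpaI cut → CE. Bidirectional fit vs DMSO.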

Measured: AC50

Chain of Hepatocyte nuclear factor 3-beta (Homo sapiens) (Q9Y261 whole entry, looked up): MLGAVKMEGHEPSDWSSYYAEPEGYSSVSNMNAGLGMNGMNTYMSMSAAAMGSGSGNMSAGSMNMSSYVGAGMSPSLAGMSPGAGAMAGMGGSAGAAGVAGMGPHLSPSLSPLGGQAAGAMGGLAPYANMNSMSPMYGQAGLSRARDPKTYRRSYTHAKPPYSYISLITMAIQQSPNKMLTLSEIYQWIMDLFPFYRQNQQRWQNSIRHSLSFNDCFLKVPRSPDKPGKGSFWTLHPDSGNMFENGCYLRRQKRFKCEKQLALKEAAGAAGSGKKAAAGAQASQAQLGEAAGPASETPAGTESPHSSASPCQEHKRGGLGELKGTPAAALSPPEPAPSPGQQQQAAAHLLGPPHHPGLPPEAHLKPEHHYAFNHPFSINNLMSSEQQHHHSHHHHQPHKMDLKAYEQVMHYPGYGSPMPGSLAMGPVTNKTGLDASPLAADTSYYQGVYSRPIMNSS
Chain of Transcription factor E2F1 (Homo sapiens) (Q01094 whole entry, looked up): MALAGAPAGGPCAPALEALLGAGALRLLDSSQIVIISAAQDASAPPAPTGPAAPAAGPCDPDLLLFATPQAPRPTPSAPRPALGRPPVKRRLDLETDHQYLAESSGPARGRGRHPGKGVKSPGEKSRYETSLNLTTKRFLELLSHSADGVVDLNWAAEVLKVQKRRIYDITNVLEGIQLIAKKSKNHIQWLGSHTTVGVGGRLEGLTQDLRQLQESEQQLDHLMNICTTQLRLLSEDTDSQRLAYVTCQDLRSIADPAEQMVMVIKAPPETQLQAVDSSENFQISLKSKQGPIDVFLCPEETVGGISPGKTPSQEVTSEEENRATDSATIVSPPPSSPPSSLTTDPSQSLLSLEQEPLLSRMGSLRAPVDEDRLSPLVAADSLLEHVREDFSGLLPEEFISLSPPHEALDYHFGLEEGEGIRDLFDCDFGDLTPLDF

O=C(O)C(F)(OC(F)(F)C(F)(F)C(F)(F)F)C(F)(F)F (stereo not given)
not listed: [10]
inactive: all other assays above

Cc1cccc(N)c1
inactive: all assays above

CCC1(c2ccccc2)C(=O)N=C(O)NC1=O (stereo not given)
inactive: all assays above

CCN(CC)c1ccccc1
not listed: [10]
inactive: all other assays above

Oc1ccccc1Br
inactive: all assays above

ClC(Cl)=C(c1ccc(Cl)cc1)c1ccccc1Cl
active: [2] 63.6 µM | [6] 4.18 µM | [7] 174 µM | [9] 160 µM
inactive: all other assays above

CC(C)(C)OOC(C)(C)C
inactive: all assays above

O=[N+]([O-])c1cc(Cl)ccc1Cl
inactive: all assays above

O=[N+]([O-])c1ccccc1
active: [6] 52.7 µM
inactive: all other assays above

O=C(O)C(Cl)Cl
inactive: all assays above

CCOP(=S)(OCC)SCS(=O)(=O)CC
not listed: [10]
inactive: all other assays above

c1ccc2c(c1)sc1ccccc12
active: [6] 125 µM
inactive: all other assays above

Cc1cc(C)c(C(=O)P(=O)(c2ccccc2)c2ccccc2)c(C)c1
active: [2] 54.9 µM | [3] 60.7 µM | [4] 41.3 µM | [5] 61.5 µM | [6] 8.69 µM | [10] 54.9 µM
inactive: [1] | [7] | [8] | [9]

COC(=O)C(F)(F)C(F)(F)OC(F)(C(F)(F)F)C(F)(F)OC(F)=C(F)F (stereo not given)
active: [6] 303 nM and 563 nM and 514 nM
inactive: all other assays above

O=c1ssc(Cl)c1Cl
active: [4] 60.3 µM | [7] 52.1 µM
inactive: all other assays above

ClC1=C(Cl)C2(Cl)C3C(Cl)C(Cl)CC3C1(Cl)C2(Cl)Cl (stereo not given)
active: [2] 52.3 µM | [4] 25.2 µM | [6] 11.2 µM
not listed: [10]
inactive: all other assays above

CCOP(=O)(O)C(N)=O
inactive: all assays above

O=c1[nH]c2ccccc2c(=O)o1
inactive: all assays above

O=C(O)CF
not listed: [10]
inactive: all other assays above

COP(=O)(CCC(=O)NCO)OC
inactive: all assays above

CC(Cl)CN(C)C (stereo not given)
inactive: all assays above

CCOc1ccc(C(C)(C)COCc2cccc(Oc3ccccc3)c2)cc1
inactive: all assays above

Cc1ccc([N+](=O)[O-])cc1C
inactive: all assays above

COP(=O)(O)OC
inactive: all assays above

N#C/C=C/c1ccccc1
inactive: all assays above

N#Cc1ccc(O)cc1
inactive: all assays above

COC(N)=O
inactive: all assays above

c1cc2c3c(cccc3c1)CC2
inactive: all assays above

Nc1cc2c3c(c1)C(c1ccccc1)=N[C@@H](NC(=O)c1cccnc1)C(=O)N3CC2
inactive: all assays above

CCOC(=O)c1ccccc1C(=O)OCC
inactive: all assays above

CCCCOCC1CO1 (stereo not given)
inactive: all assays above

OCC(F)(F)OC(F)(F)C(F)(F)OC(F)(F)C(F)(F)OC(F)(F)F
active: [6] 5.62 µM
inactive: [1] | [2] | [3] | [4] | [5] | [6] | [8] | [9]

Oc1ccc(I)cc1
active: [6] 23.7 µM
not listed: [10]
inactive: all other assays above

CC(C)(C)c1ccccc1OP(=O)(Oc1ccccc1)Oc1ccccc1
active: [6] 12.4 µM
inactive: all other assays above

CC1=C(C(=O)Nc2ccccc2)S(=O)(=O)CCO1
active: [2] 21.8 µM | [4] 10.7 µM
not listed: [10]
inactive: all other assays above

CC(=O)CCc1ccc2c(c1)OCO2
not listed: [10]
inactive: all other assays above

OCC(F)(F)OC(F)(F)C(F)(F)OC(F)(F)CO
active: [6] 20 µM
not listed: [10]
inactive: all other assays above

CC(C)Nc1ccc(Nc2ccccc2)cc1
active: [2] 54.8 µM
inactive: all other assays above

CC(=O)c1ccc(-c2ccccc2)cc1
active: [6] 6.56 µM
inactive: all other assays above

CCCN(CCC)c1c([N+](=O)[O-])cc(C(C)C)cc1[N+](=O)[O-]
inactive: all assays above

C=CC(=O)OCC(F)(F)C(F)F
not listed: [7]
inactive: all other assays above

Clc1ccc(Oc2ccccc2)cc1
active: [6] 88.4 µM
inactive: all other assays above

O=S(=O)(c1ccc(O)cc1)c1ccc(O)cc1
active: [6] 1.7 µM
not listed: [7] | [10]
inactive: all other assays above

CCCCN(CCCC)N=O
not listed: [7] | [10]
inactive: all other assays above

CCCCCCCc1ccc(O)cc1
active: [6] 3.89 µM [middle of 4 runs]
inactive: all other assays above

c1ccc(OP(Oc2ccccc2)Oc2ccccc2)cc1
active: [6] 72.9 µM
inactive: all other assays above

Cc1ccc(C(=O)Cl)cc1
inactive: all assays above

C/C(=N\NC(=O)Nc1cc(F)cc(F)c1)c1ncccc1C(=O)O
inactive: all assays above

CC1(C)CN=C(NN=C(/C=C/c2ccc(C(F)(F)F)cc2)/C=C/c2ccc(C(F)(F)F)cc2)NC1
active: [2] 13.7 µM | [6] 0.303 µM | [8] 11.1 µM
not listed: [7] | [10]
inactive: all other assays above

Nc1ccc(Sc2ccc(N)cc2)cc1
active: [6] 14.4 µM
not listed: [7]
inactive: all other assays above

CCC(C)(C)c1ccc(O)cc1
active: [1] 52.4 µM | [6] 2.25 µM
not listed: [7] | [10]
inactive: all other assays above
